Hits are enriched below; roughly 19% of the tested compounds scored in any of these assays.
TDP1 cell noCPT: qHTS for Inhibitors of human tyrosyl-DNA phosphodiesterase 1 (TDP1): qHTS in cells in absence of CPT | DT40 Tdp1-/- hTDP1 cells, no CPT, ATP luminescence, 48 h | Potency, µM (titrated, usually from 46.2 µM), usual class: inhibitors | 420,000 compounds, 15% hits | AID 686978, 2013; also: nearly all actives have a fitted effect of over 55% in size
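DT40 Tdp1-/-;hTDP1 cells, no CPT (DMSO vehicle only), 400 cells/well; compounds pin-transferred; ≥48 hr, 37 °C; CellTiter-Glo 30 min RT dark, luminescence read.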
HepG2 tox: counter-screen for TGF-b inhibitors: cytotoxicity in HepG2 cells | HepG2 CAGA-GFP viability, ATP luminescence, 18 h | Potency, µM (doses to about 46.1 µM), actives largely listed as cytotoxic | 410,000 compounds, 0.76% hits
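CellTiter-Glo luminescence gave cytotoxicity after 18 hours at 37 degrees C. The cells were HepG2 CAGA-GFP in 1% FBS DMEM, stimulated with 500 pg/mL TGF-beta after compound addition. %Activity was normalised to no-cell wells (complete cell-killing) and DMSO (no toxicity), and curves were fitted and classified.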
TDP1 block: inhibitors of human tyrosyl-DNA phosphodiesterase TDP1; Q9NUW8; recombinant TDP1, AlphaScreen DNA substrate cleavage; Potency, µM (series often up to 130 µM), most hits filed as inhibitors; 350,000 compounds, 0.28% hits; AID 485290; also: nearly all actives have a fitted effect of over 40% in size
Target sequence (Q9NUW8 whole entry, looked up): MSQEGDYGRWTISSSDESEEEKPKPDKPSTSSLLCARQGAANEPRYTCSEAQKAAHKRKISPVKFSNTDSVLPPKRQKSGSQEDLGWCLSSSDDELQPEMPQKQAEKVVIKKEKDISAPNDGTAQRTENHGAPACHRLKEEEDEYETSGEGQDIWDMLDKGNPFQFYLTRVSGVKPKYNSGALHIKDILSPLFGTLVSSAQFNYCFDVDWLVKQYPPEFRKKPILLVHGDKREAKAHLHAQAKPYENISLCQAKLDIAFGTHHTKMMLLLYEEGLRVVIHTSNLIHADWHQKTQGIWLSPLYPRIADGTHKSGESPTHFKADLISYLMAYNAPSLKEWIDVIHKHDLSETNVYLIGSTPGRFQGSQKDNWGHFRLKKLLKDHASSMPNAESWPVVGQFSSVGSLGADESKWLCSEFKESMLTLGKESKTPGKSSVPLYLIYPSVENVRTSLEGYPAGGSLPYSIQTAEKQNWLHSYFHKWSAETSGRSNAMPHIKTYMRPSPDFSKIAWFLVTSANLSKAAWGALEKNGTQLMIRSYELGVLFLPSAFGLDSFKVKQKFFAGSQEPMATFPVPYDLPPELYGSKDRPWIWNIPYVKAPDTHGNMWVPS
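Compounds were preincubated with Tdp1 (1 nM final) for 15 min at room temperature before substrate (15 nM final) started a 5 min reaction; beads (10 ug/ml final) were then added for 10 min before AlphaScreen detection.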
IL1B secr inh: inflammasome signaling inhibition, IL-1 beta readout; THP-1 LPS/ATP IL-1B secretion, AlphaLISA, 16 h; hits give low values; activity change, % at 57.5 µM; 360,000 compounds, 4.7% hits; in the data active = activity change below about -50%; inconclusive = mostly about -30% to -49%
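THP-1 cells pretreated 1 hr with compounds (up to 57.5 uM final), then stimulated with LPS (250 ng/mL final) plus ATP (1.25 mM final); secreted IL-1B measured by AlphaLISA after 16 hr, decreased signal indicating inhibition.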
TGFb SMAD3 inh: blocks TGF-b signaling | HepG2 CAGA-GFP TGF-b/SMAD3 reporter, GFP fluorescence, 18 h; TGF-beta stimulated, 500 pg/mL final | 410,000 compounds, 1.2% hits | Potency, µM (highest dose often 46.1 µM), hits mostly inhibitors; also: nearly all actives have a fitted effect of over 65% in size
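HEPG2 CAGA-GFP, 1000 cells/well; 2 h settle, 37 C; cpd via pin tool; TGF-b 500 pg/mL final; 18 h, 37 C; GFP imaging ex488/em500-530; %Activity normalised to -TGF-b and +DMSO controls; CRC fit, curve class.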
TDP1 cell CPT: DT40-hTDP1 cell growth loss with CPT. AID 686979. Potency, µM (highest dose often 46.2 µM), hits mostly inhibitors. 420,000 compounds, 12% hits. chicken DT40 Tdp1-/-;hTDP1 cells + 20 nM CPT, ATP luminescence, 48 h; also: nearly all actives have a fitted effect of over 55% in size
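Chicken DT40 Tdp1-/- cells complemented with human TDP1, 400 cells/well, exposed to compounds plus 20 nM camptothecin for at least 48 h at 37 C; viability read as ATP content by CellTiter-Glo luminescence.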
Hits are given with their value; 0 = inactive; ? = inconclusive; - = no result shown; [ ] = dose if it differs, or a comment. Unless noted, calls follow the shape of the dose curve; as a rule, active = well fitted curve in the direction sought with a large enough effect; inconclusive = small, poorly fitted or top-dose-only effect, or another doubt; inactive = no such curve, though single readings can be large; an effect the other way counts as inactive or inconclusive.

SMILES | TDP1 cell noCPT | HepG2 tox | TDP1 block | IL1B secr inh | TGFb SMAD3 inh | TDP1 cell CPT
CCOC(=O)CCCCC(=O)c1[nH]c(=O)[nH]c1C[n+]1ccccc1 | - | - | 0 | - | - | -
O=C(Cn1nnc(-c2ccc(CN3CCOCC3)cc2)n1)N(c1ccccc1)c1ccccc1 | 21µM | 0 | 0 | 0 | 0 | 18µM
O=C(Nc1cccc(S(=O)(=O)N2CCCCCC2)c1)c1ccc(Cl)nc1 | 15µM | 0 | 0 | ? | 0 | 18µM
CC(=O)Nc1cccc(-c2csc(C(NC(C)=O)c3ccc(F)c(F)c3)n2)c1 (stereo not given) | 0 | 0 | - | 0 | 0 | 0
Cc1cccc(-c2noc(CN(C(=O)C(c3ccccc3)c3ccccc3)C(C)C)n2)c1 | 16µM | 0 | 0 | 0 | 0 | ?
CCOC(=O)c1nc(Nc2ccc(C(C)=O)cc2)c2ccccc2n1 | 14.6µM | 0 | - | 0 | 0 | 16.4µM
CCc1nc2nc(C)c(NS(=O)(=O)c3ccc(C)cc3)c(=O)n2[nH]1 | 0 | 0 | 0[12.3 µM] | - | 0 | 0
C=CCN(c1ccc(F)cc1)S(=O)(=O)c1cc(C(=O)NC2CC2)ccc1Cl | 21µM | 0 | - | 0 | 0 | 21µM
Nc1nnc2c(n1)[nH]c1ccccc12 | ? | 0 | 0 | - | 0 | 0
CCS(=O)(=O)Nc1ccc(C2=NN(C(=S)Nc3ccccc3)C(c3ccco3)C2)cc1 (stereo not given) | 16µM | 0 | 0 | 0 | 0 | 16µM
COc1cccc(NC(=O)CSc2nc3c(sc4ccccc43)c(=O)n2CCCN2CCCC2)c1 | 10µM | 0 | 0 | ? | ? | ?
COc1ccc(-c2n[nH]c3c2C(c2ccccn2)N(C)C3=O)cc1 (stereo not given) | 0 | 0 | 0 | - | 0 | ?
CNc1cc(-c2cc(OC)ccc2OC)ncn1 | 0 | 0 | - | 0 | 0 | 0
Cc1cc(C)c(NC(=O)Nc2ccccc2)c(Cl)c1 | ? | 0 | 0 | 0 | 0 | 16µM
CN(c1ccc(C(=O)N2CCCCC2)cc1)S(=O)(=O)c1ccccc1 | 8.2µM | 0 | 0 | 0 | 0 | 13µM
COc1ccc(C)cc1NC(=O)CCC(=O)Nc1ccc2nc(N3CCN(C)CC3)cc(C)c2c1 | ? | 0 | 0 | 0 | 0 | ?
COc1ccc2[nH]c(=O)cc(C(=O)O)c2c1 | 0 | 0 | 22µM | 0 | 0 | 0
COc1ccc(C(=O)NCc2nnc(SCC(=O)Nc3ccccc3)n2-c2ccc(F)cc2)cc1 | 0 | 0 | 0 | - | ? | 0
Cc1ccccc1S(=O)(=O)N1[C@@H](c2ccc(Br)cc2)C(C(=O)O)=CC[C@H]1c1ccc(Cl)cc1 | 0 | 0 | 0 | 0 | 18µM | 0
CC1(C)S[C@@H]2C(C(=O)O)NC(=O)N2C1C(=O)O (stereo not given in full) | 0 | 0 | - | - | 0 | 0
CC(=O)N1CCc2c(sc3c2c(=O)n(-c2ccccc2)c(=O)n3CC(=O)NCC2CCCO2)C1 (stereo not given) | 0 | 0 | - | 0 | 0 | 0
Cc1ccc(C(=O)COC(=O)COc2ccccc2[N+](=O)[O-])s1 | 0 | 0 | 0 | 0 | 0 | 0
Cc1ccc(NC(=O)C(=O)NCC(c2ccc3c(c2)OCO3)N2CCOCC2)cc1C (stereo not given) | 0 | 0 | 0 | - | 0 | 0
CC(C)[C@H](NC(=O)Cc1ccccc1)C(=O)OCc1cc(=O)n2c(n1)sc1ccccc12 | 13µM | 0 | - | 0 | 16µM | 15µM
CCSc1ncc(Cl)c(C(=O)Nc2ccc(S(=O)(=O)Nc3ncccn3)cc2)n1 | 0 | 0 | 0 | 0 | 0 | 0
SMILES | TDP1 cell noCPT | HepG2 tox | TDP1 block | IL1B secr inh | TGFb SMAD3 inh | TDP1 cell CPT
O=C(CN1CCN(c2ccccn2)CC1)Nc1ccccc1Br | ? | 0 | - | 0 | ? | ?
CC(=O)N1CCN(S(=O)(=O)c2cccc(C(=O)OCN3C(=O)c4ccccc4C3=O)c2)CC1 | 0 | 0 | - | 0 | 0 | 0
COCCCn1c(-c2ccc(S(=O)(=O)N3CCOCC3)cc2)csc1=Nc1ccccc1 | 15µM | 0 | 0[12.3 µM] | 0 | 0 | 18µM
Cc1nc(-c2ccc(S(=O)(=O)N3CCCCCC3)cc2)cs1 | ? | 0 | 0 | 0 | 0 | ?
Cc1ccc(CN2CCN(CC(=O)N/N=C/c3ccccc3F)CC2)cc1 | 0 | 0 | 0 | ? | 0 | 0
Cc1ccc(CNC(=O)c2cccn2-c2nnc(N3CCCCC3)s2)cc1 | 23µM | 0 | 0 | - | 7.9µM | 21µM
COc1cc(OC)c(C2Nc3cccc4cccc(c34)N2)c(OC)c1 | 15µM | 0 | - | 0 | ? | 21µM
COc1ccc(NC(=S)N2CCN(c3ccc4c(c3)C3CCN(C(=O)OCc5ccccc5)C4C3)CC2)c(OC)c1 (stereo not given) | 5.2µM | 0 | - | 0 | 0 | 7.3µM
COc1ccc(C(=O)N2CCC3(CC2)CN(CC(C)C)C3)cc1 | 0 | - | - | - | - | 0
CC(=O)Oc1ccccc1Cn1c(C)c(C(=O)NCc2cccc([N+](=O)[O-])c2)sc1=O | 21µM | 0 | - | 0 | ? | ?
COc1cccc(N2C(=O)CC(NNC(=O)c3cccs3)C2=O)c1 (stereo not given) | 0 | 0 | 0 | 0 | 0 | 0
Cc1ccc(-c2nnc(Nc3ccc(OCC(N)=O)cc3)c3ccccc23)cc1S(=O)(=O)N(C)C | ? | 0 | 0[12.3 µM] | - | 0 | ?
CCOc1ccccc1N1CC(c2nc3ccccc3n2CCOc2ccc(C(C)(C)C)cc2)CC1=O (stereo not given) | ? | 0 | 0 | - | 0 | ?
O=C(CSc1ncnc2sc3c(c12)CCC3)NCC1CCCO1 (stereo not given) | 0 | 0 | 0 | 0 | 0 | 0
Cc1[nH]n(-c2ccccc2)c(=S)c1C=Nc1ccc([N+](=O)[O-])cc1 | 23µM | 0 | 0 | 0 | ? | 13µM
Cc1ccc(C)c(CN2C(=O)c3ccccc3S(=O)c3ccc(C(=O)N4CCC(C)CC4)cc32)c1 (stereo not given) | 23µM | 0 | 0 | - | ? | ?
COc1ccc(NCc2cc3ccc(OC)cc3n(CC(=O)Nc3ccc(C)c(C)c3)c2=O)cc1 | - | 0 | 0 | - | 0 | -
CCCN1C(=O)c2[nH]nc(-c3cccc(OC)c3)c2C1c1ccccn1 (stereo not given) | 21µM | 0 | 0 | - | ? | ?

Source: PubChem (National Center for Advancing Translational Sciences (NCATS))
